Screening data deposited in PubChem BioAssay by National Center for Advancing Translational Sciences (NCATS).
PLK1 PBD block: PLK1 (human) polo-box domain binding inhibition | P53350 | 360,000 tested, 2.8% active | Plk1 PBD binding of FITC phosphopeptide, fluorescence polarization | Potency, µM, without a hit: max response, negative = inhibition, hits mostly inhibitors; also: series mostly up to about 57 µM; % is scaled to controls: 0 for no effect and ±100 for the full control effect; nearly all actives have a fitted effect of over 65% in size
HP1b binding inh: inhibitors of HP1-beta chromodomain binding to methylated histone tails; P83916; AlphaScreen HP1-beta / biotin-H3K9me3 peptide binding; Potency, µM (series often up to 114 µM), for inactives: at the highest dose activity change, negative = inhibition, most hits filed as inhibitors; 390,000 tested, 0.56% active; also: nearly all actives have a fitted effect of over 70% in size
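Compound inhibition of the preformed complex between 50 nM HP1-beta and 50 nM biotinylated H3K9me3 peptide was read by AlphaScreen. Buffer was PBS pH 7.4 with 0.01% Tween-20. Incubations ran 30 min at room temperature, with 10 ug/mL donor/acceptor beads.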
VDR inhibitor: vitamin D3 receptor (human) inhibition | P11473 | VDR-SRC2-3 peptide fluorescence polarization, 2 h | Potency, µM, for inactives: max response, negative = inhibition, most hits filed as inhibitors | 400,000 tested, 0.93% active | AID 504847; also: % is scaled to controls: 0 for no effect and ±100 for the full control effect
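Compounds are added to VDR with labelled SRC2-3 coactivator peptide and held 2 h at room temperature. Inhibition of the VDR–peptide interaction is then read as a change in fluorescence polarization.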
G9a inh: G9a (human) methyltransferase inhibition; Potency, µM (doses to about 102 µM), without a hit: at the highest dose activity, negative = inhibition, usual class: inhibitors; G9a H3K9 monomethylation, AlphaScreen, 2 h; Q96KQ7; 350,000 tested, 8.8% active; also: % is scaled to controls: 0 for no effect and ±100 for the full control effect; nearly all actives have a fitted effect of over 75% in size
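G9a (20 nM) was preincubated 15 min with compound, then reacted 2 h at room temperature with 500 nM biotin-H3K9 peptide and 20 µM SAM. Monomethyl-H3K9 detected by AlphaScreen using anti-H3K9me1 antibody.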
BAZ2B block: BAZ2B (human) inhibition | Q9UIF8 | AlphaScreen BAZ2B-H3K14Ac peptide displacement | Potency, µM (top dose mostly 114 µM), for inactives: at the highest dose activity change, negative = inhibition, actives largely listed as inhibitors | 360,000 tested, 4.4% active | AID 504333; also: % is scaled to controls: 0 for no effect and ±100 for the full control effect; nearly all actives have a fitted effect of over 60% in size
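Complex of BAZ2B and biotin-H3K14Ac (50 nM apiece) forms over 30 min at RT, then faces library compounds up to 110 uM for another 30 min; AlphaScreen beads added, 20 min dark incubation, luminescence read.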
JMJD2A Tudor inh: JMJD2A Tudor domain (human) inhibition; Potency, µM (series often up to 114 µM), without a hit: at the highest dose activity change, negative = inhibition, hits mostly inhibitors; O75164; AlphaScreen JMJD2A-Tudor / H3K4me3 peptide binding; 390,000 tested, 4.4% active; AID 504339; also: % is scaled to controls: 0 for no effect and ±100 for the full control effect; nearly all actives have a fitted effect of over 50% in size
* hit, by the source's call; ? = inconclusive; . = no result shown; ! = repeats disagree; [ ] = dose if it differs, or a comment. Hits are enriched below; roughly 11% of the tested compounds scored in any of these assays. Calls follow the shape of the dose curve; as a rule, active = well fitted curve in the direction sought with a large enough effect; inconclusive = small, poorly fitted or top-dose-only effect, or another doubt; inactive = no such curve, though single readings can be large; an effect the other way counts as inactive or inconclusive. Potency is read from the fitted curve at half-maximal effect.

SMILES | PLK1 PBD block | HP1b binding inh | VDR inhibitor | G9a inh | BAZ2B block | JMJD2A Tudor inh
COc1ccccc1C(CCNCc1ccc(N(C)C)cc1)c1ccc(OC(C)C)cc1 (stereo not given) | -5% | ? | -8% | 18%[2.33 µM] | 10µM* | 13µM*
O=C(COc1ccccc1)NC1C(=O)N2C(C(=O)O)=C(Cl)CSC12 (stereo not given) | ? | 0% | ? | 35µM* | 79µM* | 79µM*
COc1cc(/C=C(\C#N)C(=O)NC2CCCCC2C)ccc1OS(=O)(=O)c1ccc(C)cc1 (stereo not given) | -13% | 3% | 79µM* | 12%[59 µM] | -5% | -20%
CCOC(=O)C1=C(CN2CCN(c3ccc(OC)cc3)CC2)NC(=O)NC1c1ccc(OC)cc1 (stereo not given) | . | -38% | 4% | 11µM* | 40µM* | 56µM*
Nc1nc(NC(=O)C(Cl)(Cl)Cl)nn1-c1ccccc1 | -8% | 11% | 4% | 16% | 8.9µM* | 25µM*
N#Cc1ccc(C(=O)OCC(=O)N2CCOCC2)cc1 | -1% | 29% | -10% | 50µM* | -25% | 1%
COc1cccc(N/C(N)=N/c2nc(C(F)(F)F)cc(=O)[nH]2)c1 | -11% | 4% | 9% | 3%[59 µM] | 5% | -20%
CCn1cnc2c1c(=O)n(Cc1cccc(Br)c1)c(=O)n2Cc1ccccc1 | ? | 19% | ? | -8%[59 µM] | -1% | 71µM*
NC(=O)C1CCN(C(=O)c2cccc(S(=O)(=O)N3CCCC3)c2)CC1 | -8% | 39% | -13% | -22% | 2% | -3%
COc1cc(Cl)c(NC(=O)c2cc(S(=O)(=O)N3CCOCC3)cn2C)c(OC)c1 | . | 19% | 10% | -7%[59 µM] | -14% | -18%
O=C(NCc1ccccn1)c1c(-c2ccccc2)sc2ccccc12 | -13% | 26% | -12% | . | . | -27%
Cc1cc(C2(c3ccc(O)c(C)c3)OC(=O)c3ccccc32)ccc1O | -9% | -25% | -8% | ? | 50µM* | ?
CCOc1ccc(CCNC(=O)c2ccc(Cl)c(S(=O)(=O)N3CCOCC3)c2)cc1OCC | -7% | ? | 5% | 56µM* | 56µM* | ?
O=S(=O)(c1cc(Cl)cc(Cl)c1O)N1CCC2(CC1)OCCO2 | -11% | 17% | -5% | 64% | -3% | -6%
CC(C)CN1C(=O)NC(NS(=O)(=O)c2ccc(N)cc2)(C(F)(F)F)C1=O (stereo not given) | 21µM* | 31% | -3% | 17%[59 µM] | 4% | -6%
O=C(OCC(=O)N1c2ccccc2Sc2ccccc21)c1ccc[n+]([O-])c1 | -16% | 28% | -7% | -8% | . | -16%
Cn1c(CCc2nc3ccccc3[nH]2)n[nH]c1=S | -20% | 17% | -19% | ? | 0% | 7.9µM*
COc1ccc(NC(=O)CSc2nc(C3CC3)nc3ccccc23)c(OC)c1 | -8% | 34% | -24% | 15% | -2% | -15%
Cc1ccc(C)c(-n2c(-c3csc(C)c3)n[nH]c2=S)c1 | -20% | -1% | -10% | 0.28µM* | -29% | 22µM*
Cc1cccn2c(=O)c(/C=C(\C#N)C(=O)NC3CCS(=O)(=O)C3)c(N3CCC(C)CC3)nc12 (stereo not given) | 1% | 13% | -3% | -1%[59 µM] | -33% | -29%
N#Cc1c2n(c(=S)n(-c3ccccc3)c1=O)CCCCC2 | 4% | 73% | 12% | -3% | -15% | -10%
Cc1ccc(C2CC(=O)Oc3ccc(C(C)(C)C)cc32)cc1 (stereo not given) | . | . | -1% | 78% | . | .
COc1ccccc1C(=O)OCC(=O)NC12CC3CC(CC(C3)C1)C2 | -3% | 5% | 9% | ? | 9% | -1%
O=C(Nc1ccc2c(c1)C(=O)OC2)c1ccccc1Cl | 2% | 14% | -2% | 50µM* | 22% | -6%
CCOc1ccc(CNc2nnnn2C)cc1 | -2% | 8% | 11% | -4% | -2% | -18%
SMILES | PLK1 PBD block | HP1b binding inh | VDR inhibitor | G9a inh | BAZ2B block | JMJD2A Tudor inh
CN(C)CCCN(C(=O)COc1ccc(Cl)cc1)c1nc2ccc(F)cc2s1 | -9% | 40% | 5% | 56µM* | 16% | -9%
O=C1CC(c2ccccc2)CC(=O)C1CS(=O)(=O)c1ccccc1 (stereo not given) | -25% | 45% | 32µM* | 3.2µM* | -32% | -20%
CCN(CC)c1ccc(C(=O)OCC(=O)N2CCN(c3ccccc3)CC2)cc1 | -2% | 12% | -9% | -40% | -37% | 4.5µM*
CCOC(=O)c1scc(-c2ccc(C)cc2)c1S(=O)(=O)N1CCN(c2ccccc2F)CC1 | . | 26% | -2% | -5%[59 µM] | -2% | -10%
CC(Cc1ccccc1)N1CCCC1=O (stereo not given) | 0% | 30% | 2% | . | . | 1%
O=C(CCn1cnc2ccccc2c1=O)NCc1ccccc1 | . | -12%[57 µM] | -9% | ? | ? | 89µM*
Cc1c(C)n(CCN(C)C)c2ncnc(NCc3ccccc3)c12 | 0% | -10% | -5% | ? | -34% | -33%
COc1ccc2[nH]cc(CCNc3ncnc4ccc(-c5ccc6c(c5)OCO6)cc34)c2c1 | . | . | -9% | 3%[0.501 µM] | . | .
C1=CC2CC1CC2CN1CCN(Cc2ccccc2)CC1 (stereo not given) | -6% | ? | 5% | 2µM* | 23% | 1.1µM*
Cn1c(C(=O)NCCc2ccccc2)cc2cc(S(=O)(=O)N3CCCCC3)ccc21 | . | 25%[57 µM] | 4% | 8%[59 µM] | 8% | -7%
CC(C)(C)NS(=O)(=O)c1ccc(CCC(=O)NCc2ccco2)cc1 | -2% | 21% | -25% | 19%[59 µM] | 3% | -6%
CCC(C)C(=O)Nc1nnc(-c2cccs2)s1 (stereo not given) | ? | 13% | 4% | 14µM* | 7% | -12%
CCCOc1ccc(/C=C/C(=O)Nc2sc3c(c2C(=O)OCC)CCC(C)C3)cc1OC (stereo not given) | . | 25% | -20% | 0%[59 µM] | 10% | -17%
CC1CCN(C(=O)CSc2nc(-c3ccc(C(C)C)cc3)no2)CC1 | . | 85% | 5% | 39%[59 µM] | 63% | 44%
Cc1ccc(-c2nc3ccccc3[nH]2)cc1NC(=O)c1ccc2c(c1)OCO2 | -7% | 2% | -2% | ? | -13% | -17%
CC1(C)CN(c2ccccc2)N(C(=O)c2ccc(C#N)cc2)C1=O | -19% | 41% | 4% | 5% | -22% | -3%
CN(C)CCCN(C(=O)c1sc2ccccc2c1Cl)c1nc2c(F)cccc2s1 | 5% | -7% | -12% | 25µM* | -17% | ?
CCOc1ccccc1NC(=O)c1c2c(nc3ccccc13)C(=O)N(C1CCCCC1)C2 | . | 19% | 7% | -20%[59 µM] | -32% | -33%
COC(=O)c1ccc(CN2CCN(Cc3ccc(C(=O)OC)o3)CC2)o1 | -6% | 19% | 7% | 11µM* | . | 5%
